Measured values: PubChem BioAssay (NCATS)
Results filed as inconclusive are left out. Calls of active or inactive are those of the source. The call rests on the fitted dose curve; in most records, active means well fitted inhibition curve with a large enough effect; inconclusive means small, poorly fitted or top-dose-only effect; inactive means flat fitted curve, though single readings scatter.

Experiments:
Experiment in all cases: qHTS profiling for inhibitors of Plasmodium falciparum proliferation (AID 504749); further: nearly all actives have a fitted effect of over 60% in size
Settings in all cases: P. falciparum in erythrocytes, SYBR Green DNA, 72 h; series mostly up to 28.7 µM
CP305 = tested on: CP305
Summary of the method: (§1)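 In a 72 h erythrocytic culture (37 C, humidified, 5% CO2) at 2.5% hematocrit and 0.3% starting parasitemia, compounds were tested; SYBR Green I in detergent lysis buffer stained parasite DNA overnight.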

CP315 = tested on: CP315
Summary of the method: as §1

CP325 = tested on: CP325
Summary of the method: as §1

CP329 = tested on: CP329
Summary of the method: as §1

CP335 = tested on: CP335
Summary of the method: as §1

DFO2036 = tested on: DFO2036
Summary of the method: as §1

DIV14 = tested on: DIV14
Summary of the method: as §1

DIV17 = tested on: DIV17
Summary of the method: as §1

DIV30 = tested on: DIV30
Summary of the method: as §1

Dd2 = tested on: Dd2
Summary of the method: as §1

ECU = tested on: ECU
Summary of the method: as §1

FAB9 = tested on: FAB9
Summary of the method: as §1

GB4 = tested on: GB4
Summary of the method: as §1

HB3 = tested on: HB3
Summary of the method: as §1

ICS = tested on: ICS
Summary of the method: as §1

JCK = tested on: JCK
Summary of the method: as §1

N140 = tested on: N140
Summary of the method: as §1

P93_24 = tested on: P93_24
Summary of the method: as §1

P94_40 = tested on: P94_40
Summary of the method: as §1

CP297 = tested on: CP297
Summary of the method: as §1

Measured: Potency
Potency means the concentration at half of the fitted maximal effect.

CN(C)C=Nc1c(I)cc(I)c(CCC(=O)O)c1I
inactive: CP305 | CP315 | CP325 | CP329 | CP335 | DFO2036 | DIV14 | DIV17 | DIV30 | Dd2 | ECU | FAB9 | GB4 | HB3 | ICS | JCK | N140 | P93_24 | P94_40

CC(O)CN(C)C (configuration not stated)
inactive: CP297 | CP305 | CP315 | CP325 | CP335 | DFO2036 | DIV14 | DIV17 | DIV30 | Dd2 | ECU | FAB9 | GB4 | HB3 | ICS | JCK | N140 | P93_24 | P94_40

O=P(O)(O)OC[C@H]1O[C@](O)(COP(=O)(O)O)[C@@H](O)[C@@H]1O
inactive: CP305 | CP315 | CP325 | CP329 | CP335 | DFO2036 | DIV14 | DIV17 | DIV30 | Dd2 | ECU | FAB9 | GB4 | HB3 | ICS | JCK | N140 | P93_24 | P94_40

C=C1C(CCl)(CCl)C2(Cl)C(Cl)C(Cl)C1(Cl)C2(Cl)Cl (configuration not stated)
active: CP297 3.79 µM | CP305 3.79 µM | CP325 3.79 µM | CP329 6.75 µM | CP335 3.01 µM | DFO2036 2 µM | DIV14 1.69 µM | DIV17 1.9 µM | DIV30 1.69 µM | Dd2 2.24 µM | ECU 2 µM | FAB9 3.55 µM | GB4 2.13 µM | HB3 2.51 µM | ICS 0.355 µM | JCK 10 µM | N140 2 µM | P93_24 2 µM | P94_40 2.51 µM

Cc1ncc[nH]1
inactive: CP297 | CP305 | CP325 | CP329 | CP335 | DFO2036 | DIV14 | DIV17 | DIV30 | Dd2 | ECU | FAB9 | GB4 | HB3 | ICS | JCK | N140 | P93_24 | P94_40

O=C(CCCN1CCC(C(=O)c2ccc(F)cc2)CC1)c1ccc(F)cc1
inactive: CP297 | CP315 | CP325 | CP329 | DFO2036 | DIV30 | ECU | FAB9 | JCK | N140 | P93_24 | P94_40
active: DIV14 0.757 µM | DIV17 4.78 µM | Dd2 8.91 µM

CC(=O)Nc1ccc(NC(=S)NC(=O)c2ccc(C(C)(C)C)cc2)cc1
inactive: CP297 | CP305 | CP315 | CP325 | CP329 | DFO2036 | DIV17 | DIV30 | ECU | FAB9 | GB4 | HB3 | JCK | N140 | P93_24 | P94_40
active: ICS 12.6 µM

CCN(CC)CCCC(C)Nc1cc(/C=C/c2ccccc2Cl)nc2cc(Cl)ccc12 (configuration not stated)
active: CP297 7.57 µM | CP325 0.849 µM | CP329 6.75 µM | CP335 2.69 µM | DFO2036 1 µM | DIV14 4.26 µM | DIV17 4.26 µM | DIV30 1.69 µM | Dd2 2.24 µM | ECU 2.51 µM | GB4 4.78 µM | HB3 2 µM | ICS 0.398 µM | JCK 11.2 µM | N140 3.16 µM | P93_24 2 µM | P94_40 1.78 µM

CC(C)(C)CC(C)(C)c1ccc(OCCO)cc1
inactive: CP297 | CP305 | CP325 | CP329 | CP335 | DFO2036 | DIV14 | DIV17 | DIV30 | Dd2 | ECU | FAB9 | GB4 | HB3 | ICS | JCK | P93_24 | P94_40

CNC(=O)c1c(I)c(C(=O)NCC(=O)Nc2c(I)c(C(=O)O)c(I)c(C(=O)NCCO)c2I)c(I)c(N(C)C(C)=O)c1I
inactive: CP297 | CP305 | CP325 | CP329 | CP335 | DFO2036 | DIV14 | DIV17 | DIV30 | Dd2 | ECU | FAB9 | GB4 | HB3 | ICS | JCK | N140 | P93_24 | P94_40

CCCc1nc(C(C)(C)O)c(C(=O)OCc2oc(=O)oc2C)n1Cc1ccc(-c2ccccc2-c2nn[nH]n2)cc1
inactive: CP297 | CP305 | CP315 | CP325 | CP329 | DFO2036 | DIV14 | DIV30 | Dd2 | ECU | FAB9 | GB4 | HB3 | JCK | N140 | P93_24 | P94_40

O=C(O[C@H]1CN2CCC1CC2)N1CCc2ccccc2[C@@H]1c1ccccc1
inactive: CP297 | CP305 | CP315 | CP325 | CP329 | DFO2036 | FAB9 | HB3 | JCK | N140 | P94_40
active: DIV14 3.79 µM | DIV17 4.26 µM | Dd2 4.47 µM

Cn1c(O)c(N=NC(N)=S)c2ccccc21
inactive: CP297 | CP315 | CP325 | CP329 | FAB9 | JCK
active: ICS 11.2 µM

N#Cc1ccc2c(c1)N(CCCN1CCC(O)CC1)c1ccccc1S2
active: DIV14 8.49 µM | DIV17 9.53 µM | Dd2 5.01 µM | N140 12.6 µM
inactive: CP297 | CP315 | ECU | FAB9 | HB3 | JCK

C#C[C@]1(O)CC[C@@H]2[C@H]3CCC4=CC(=O)CC[C@H]4[C@H]3C(=C)C[C@@]21CC
inactive: CP335 | DFO2036 | Dd2 | ECU | FAB9 | HB3 | JCK | N140 | P93_24 | P94_40
active: CP297 0.536 µM | CP305 0.426 µM | CP315 0.478 µM

O=C1CCC(=O)N1CO
inactive: CP305 | CP315 | CP325 | CP329 | CP335 | DFO2036 | DIV14 | DIV17 | DIV30 | Dd2 | ECU | FAB9 | GB4 | HB3 | ICS | JCK | N140 | P93_24 | P94_40

CC/C=C\C/C=C\C/C=C\CCCCCCCC(=O)O
inactive: CP297 | CP305 | CP315 | CP325 | CP329 | DFO2036 | DIV17 | DIV30 | Dd2 | ECU | FAB9 | GB4 | HB3 | JCK | N140 | P93_24 | P94_40

O=C(O)CCCC/C=C(\c1ccccc1)c1cccnc1
inactive: CP305 | CP315 | CP325 | CP329 | CP335 | DFO2036 | DIV14 | DIV17 | DIV30 | Dd2 | ECU | FAB9 | GB4 | HB3 | ICS | JCK | N140 | P93_24 | P94_40

CN1CCCC(CN2c3ccccc3Sc3ccccc32)C1 (configuration not stated)
active: DIV14 8.49 µM | DIV17 8.49 µM | Dd2 4.47 µM | ICS 12.6 µM | N140 8.91 µM
inactive: CP297 | CP305 | CP315 | CP325 | CP329 | FAB9 | HB3 | JCK

COc1cc(C)c(/C=C/C(C)=C/C=C/C(C)=C/C(=O)O)c(C)c1C
inactive: CP305 | CP315 | CP325 | CP329 | CP335 | DFO2036 | DIV14 | DIV17 | DIV30 | Dd2 | ECU | FAB9 | GB4 | HB3 | ICS | JCK | N140 | P93_24 | P94_40

Cc1cc(-c2ccc(N=Nc3c(S(=O)(=O)O)cc4cc(S(=O)(=O)O)cc(N)c4c3O)c(C)c2)ccc1N=Nc1c(S(=O)(=O)O)cc2cc(S(=O)(=O)O)cc(N)c2c1O
inactive: CP297 | CP305 | CP315 | CP325 | CP329 | DFO2036 | DIV30 | Dd2 | ECU | FAB9 | GB4 | HB3 | JCK

CSc1nc2cc(Oc3cccc(Cl)c3Cl)c(Cl)cc2[nH]1
active: CP297 12 µM | CP305 13.5 µM | CP325 13.5 µM | CP329 13.5 µM | DFO2036 8.91 µM | DIV14 9.53 µM | DIV30 10.7 µM | Dd2 14.1 µM | ECU 6.31 µM | GB4 12 µM | HB3 8.91 µM | N140 8.91 µM | P93_24 10 µM | P94_40 10 µM

NC(=O)CC[C@@H]1NC(=O)[C@H](Cc2ccccc2)NC(=O)[C@H](Cc2ccc(O)cc2)NC(=O)[C@@H](N)CSSC[C@@H](C(=O)N2CCC[C@H]2C(=O)N[C@@H](CCCN=C(N)N)C(=O)NCC(N)=O)NC(=O)[C@H](CC(N)=O)NC1=O
active: ICS 8.91 µM
inactive: CP297 | CP305 | CP315 | CP325 | CP329 | DIV14 | DIV30 | Dd2 | FAB9 | JCK

CCc1ccc(S(=O)(=O)O)cc1
inactive: CP305 | CP315 | CP325 | CP329 | CP335 | DFO2036 | DIV14 | DIV17 | DIV30 | Dd2 | ECU | FAB9 | GB4 | HB3 | ICS | JCK | N140 | P93_24 | P94_40

CC(C)CCCC(C)NC(C)C (configuration not stated)
inactive: CP305 | CP315 | CP325 | CP329 | CP335 | DFO2036 | DIV14 | DIV17 | DIV30 | Dd2 | ECU | FAB9 | GB4 | HB3 | ICS | JCK | N140 | P93_24 | P94_40

COc1cc(NCCCC(C)N)c2ncccc2c1 (configuration not stated)
active: CP297 8.49 µM | CP305 6.75 µM | CP325 7.57 µM | CP335 6.75 µM | DFO2036 11.2 µM | DIV14 2.13 µM | DIV17 1.35 µM | DIV30 4.78 µM | Dd2 2 µM | ECU 2.82 µM | FAB9 4.47 µM | GB4 2.13 µM | HB3 3.55 µM | ICS 0.891 µM | N140 5.62 µM | P93_24 2.24 µM | P94_40 4.47 µM
